# Data from PubChem BioAssay.
# Unmarked numbers belong to inactive results. For part of these data: Entries with a potency or affinity are not part of this list. Calls of active or inactive are those of the source. Unless noted, no rule for the calls is given here.
# Legend:
# [1] = antimalarial activity against Dd2 strain (AID 2302;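 active = growth inhibition above 50% at the single 2 µM test dose, taken to imply half-maximal potency below 2 µM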;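 also: 0% = DMSO untreated growth and 100% = chloroquine plus artemisinin killed control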); details: P. falciparum Dd2 in RBCs, LDH growth readout, 72 h; at 2 µM; stronger effect = higher value
# [2] = human hepatoma cell viability loss – ATP luminescence, cytotoxicity control for P. falciparum antimalarial project, primary screen (AID 2303;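 active = inhibition above 50%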;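 also: 0% = DMSO wells and 100% = digitonin-killed cells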); details: HepG2 viability, 24-48 h, at 10 µM, stronger effect = higher value
# [3] = target: L-lactate dehydrogenase (Plasmodium falciparum (isolate CDC / Honduras)) (UniProt Q27743); assay: PfLDH activity inhibition – cell lysate, 3D7 strain, counter-screen for P. falciparum growth inhibition project (AID 2304);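 also: 0% = vehicle and 100% = reference inhibitor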; details: P. falciparum 3D7 crude extract, LDH APAD/NBT absorbance; at 2 µM; stronger effect = higher value
# L-lactate dehydrogenase (Plasmodium falciparum (isolate CDC / Honduras)), sequence (Q27743 whole entry, looked up): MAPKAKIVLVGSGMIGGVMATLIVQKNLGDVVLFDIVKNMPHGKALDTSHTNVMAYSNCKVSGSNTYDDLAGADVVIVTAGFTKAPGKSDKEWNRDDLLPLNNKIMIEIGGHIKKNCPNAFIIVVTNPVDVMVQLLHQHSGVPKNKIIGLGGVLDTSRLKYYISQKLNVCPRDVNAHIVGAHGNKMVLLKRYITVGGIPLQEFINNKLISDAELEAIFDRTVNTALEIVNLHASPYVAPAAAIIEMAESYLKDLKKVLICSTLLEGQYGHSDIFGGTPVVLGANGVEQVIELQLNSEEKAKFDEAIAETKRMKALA
# [4] = inhibition of 3D7 malaria parasite growth – strain 3D7 (AID 2306);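 also: 0% = DMSO wells and 100% = chloroquine plus artemisinin control wells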; details: P. falciparum 3D7 erythrocytic growth, LDH absorbance, 72 h; at 2 µM; stronger effect = higher value
# [5] = target: Calcium-dependent protein kinase 1 (Plasmodium falciparum (isolate 3D7)) (UniProt P62344); assay: PfCDPK1 kinase inhibitors, biochemical, TCAMS library (AID 1159585; cut-off not given, nearly all actives have IC50 up to about 0.98 µM;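 also: inhibitors leave more ATP so luminescence rises with inhibition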); details: recombinant PfCDPK1, Kinase-Glo ATP depletion luminescence
# Calcium-dependent protein kinase 1 (Plasmodium falciparum (isolate 3D7)), sequence (P62344 whole entry, looked up): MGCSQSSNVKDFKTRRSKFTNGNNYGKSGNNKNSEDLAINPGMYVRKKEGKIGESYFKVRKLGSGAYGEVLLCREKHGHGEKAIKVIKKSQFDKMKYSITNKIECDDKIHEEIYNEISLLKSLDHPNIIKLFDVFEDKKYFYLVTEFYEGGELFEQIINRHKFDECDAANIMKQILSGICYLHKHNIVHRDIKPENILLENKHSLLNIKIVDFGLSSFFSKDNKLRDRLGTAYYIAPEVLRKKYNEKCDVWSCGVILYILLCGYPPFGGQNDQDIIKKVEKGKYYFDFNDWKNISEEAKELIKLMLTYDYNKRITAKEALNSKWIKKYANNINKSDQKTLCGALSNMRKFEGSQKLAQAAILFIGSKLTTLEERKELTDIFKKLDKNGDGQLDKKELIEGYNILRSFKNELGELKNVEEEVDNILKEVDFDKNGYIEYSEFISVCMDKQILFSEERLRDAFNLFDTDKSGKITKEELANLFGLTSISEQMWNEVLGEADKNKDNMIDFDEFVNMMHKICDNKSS
# [6] = target: Plasmodium falciparum protein kinase 6 (PK6, PF3D7_1337100) (UniProt Q8IDW1); assay: PfPK6 kinase inhibitors, biochemical, TCAMS library (AID 1159586); details: recombinant PfPK6, Kinase-Glo ATP depletion luminescence
# Plasmodium falciparum protein kinase 6 (PK6, PF3D7_1337100), sequence (Q8IDW1 1-305): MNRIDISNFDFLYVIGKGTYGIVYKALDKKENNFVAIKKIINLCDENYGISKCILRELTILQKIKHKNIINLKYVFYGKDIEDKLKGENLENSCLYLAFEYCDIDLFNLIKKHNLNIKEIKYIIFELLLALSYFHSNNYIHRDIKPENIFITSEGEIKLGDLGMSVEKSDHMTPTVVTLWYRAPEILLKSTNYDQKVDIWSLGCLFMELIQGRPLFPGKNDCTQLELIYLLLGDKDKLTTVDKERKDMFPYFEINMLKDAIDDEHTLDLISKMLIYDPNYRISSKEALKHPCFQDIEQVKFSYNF
# [7] = target: Protein kinase 7 (PK7), Plasmodium falciparum 3D7 (PF3D7_0213400) (UniProt Q7YTF7); assay: inhibition of Plasmodium PK7 catalytic activity – biochemical, TCAMS antimalarial set, Kinase-Glo luminescence (AID 1159587); details: recombinant PfPK7, Kinase-Glo ATP depletion luminescence
# Protein kinase 7 (PK7), Plasmodium falciparum 3D7 (PF3D7_0213400), sequence (Q7YTF7 1-343): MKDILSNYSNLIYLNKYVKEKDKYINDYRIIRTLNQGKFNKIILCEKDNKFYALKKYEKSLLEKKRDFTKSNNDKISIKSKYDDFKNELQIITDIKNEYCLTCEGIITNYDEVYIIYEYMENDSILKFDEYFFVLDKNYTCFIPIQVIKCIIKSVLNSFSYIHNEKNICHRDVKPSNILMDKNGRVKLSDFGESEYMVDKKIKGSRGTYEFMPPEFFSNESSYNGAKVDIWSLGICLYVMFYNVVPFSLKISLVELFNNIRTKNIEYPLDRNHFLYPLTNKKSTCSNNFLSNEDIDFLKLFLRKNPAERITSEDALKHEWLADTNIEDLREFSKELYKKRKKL
# [8] = target: Calcium-dependent protein kinase 4 (Plasmodium falciparum (isolate 3D7)) (UniProt Q8IBS5); assay: PfCDPK4 kinase inhibitors, biochemical, TCAMS library (AID 1159588; cut-off not given, nearly all actives have IC50 up to about 0.91 µM); details: recombinant PfCDPK4, Kinase-Glo ATP depletion luminescence
# Calcium-dependent protein kinase 4 (Plasmodium falciparum (isolate 3D7)), sequence (Q8IBS5 whole entry, looked up): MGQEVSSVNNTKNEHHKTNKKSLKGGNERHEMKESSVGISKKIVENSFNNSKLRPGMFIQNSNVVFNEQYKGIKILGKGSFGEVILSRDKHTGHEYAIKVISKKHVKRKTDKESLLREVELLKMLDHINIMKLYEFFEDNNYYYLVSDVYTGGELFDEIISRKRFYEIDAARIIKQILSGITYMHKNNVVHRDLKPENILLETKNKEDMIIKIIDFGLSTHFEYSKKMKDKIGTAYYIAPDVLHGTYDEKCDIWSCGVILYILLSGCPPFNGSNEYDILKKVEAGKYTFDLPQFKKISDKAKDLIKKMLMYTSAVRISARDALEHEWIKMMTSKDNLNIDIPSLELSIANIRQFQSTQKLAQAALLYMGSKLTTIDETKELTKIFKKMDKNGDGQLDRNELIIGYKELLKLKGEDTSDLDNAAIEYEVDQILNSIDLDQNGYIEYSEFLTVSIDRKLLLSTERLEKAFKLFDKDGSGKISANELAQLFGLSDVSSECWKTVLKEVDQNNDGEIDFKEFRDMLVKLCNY
Compound,growth inhibition [1],inhibition [2],inhibition [3] [%],growth inhibition [4],outcome [5],outcome [6],outcome [7],outcome [8]
CCCC(C)Nc1nc(C)cc(N[C@@H](Cc2ccccc2)C(=O)NCCOc2ccccc2)n1 (some centres not stated),68% (active),10%,-1,101% (active),inactive,inactive,inactive,inactive
FC(F)(F)c1ccc2nc(-c3cccc(-c4cccc(CNCCc5ccncc5)c4)c3)[nH]c2c1,97% (active),31%,-8,99% (active),inactive,inactive,inactive,inactive
OCCN1CCN(Cc2cccc(-c3cccc(-c4nc5ccc(F)cc5[nH]4)c3)c2)CC1,99% (active),41%,-2,102% (active),inactive,inactive,inactive,inactive
Cc1nc(-c2cccc(NC(C)C(=O)Nc3cc(C(F)(F)F)ccc3N3CCOCC3)c2)cs1 (configuration not stated),97% (active),3%,-2,82% (active),inactive,inactive,inactive,inactive
c1cc(OCCN2CCCC2)ccc1CNC1CCN(CC2CCCCC2)CC1,54% (active),15%,5,101% (active),inactive,inactive,inactive,inactive
CC(=O)C1=NN(c2ccc(Cl)cc2)C(c2cccs2)N1c1ccccc1 (configuration not stated),70% (active),-3%,3,88% (active),inactive,inactive,inactive,inactive
COC(=O)c1cccc(CNCc2cccc(-c3cccc(-c4nc5ccc(F)cc5[nH]4)c3)c2)c1,52% (active),27%,1,101% (active),inactive,inactive,inactive,inactive
Nc1nc(N)c2cc(C(F)(F)F)ccc2n1,1%,8%,-3,80% (active),inactive,inactive,inactive,inactive
Cc1cccc2[nH]c(-c3ccc(-c4ccc(CN5CCN(c6ccncc6)CC5)cc4)cc3)nc12,100% (active),98% (active),3,102% (active),inactive,inactive,inactive,inactive
Fc1ccccc1C=NNc1ccnc2ccccc12,26%,8%,0,94% (active),inactive,inactive,inactive,inactive
COc1ccc(-c2c(C(F)(F)F)nn(C)c2NC(=O)Nc2ccc(F)cc2F)cc1,99% (active),8%,-4,101% (active),inactive,inactive,inactive,inactive
Cc1cccc(CN2CCCN(Cc3cccc(C(=O)Nc4ccc(C(C)(C)C)cc4)c3)CC2)c1,40%,98% (active),4,89% (active),inactive,inactive,inactive,inactive
O=C(COc1cnc2ccccc2n1)Nc1ccccc1Sc1ccc(Cl)cc1,100% (active),6%,6,100% (active),inactive,inactive,inactive,inactive
O=C(Nc1cccc(C(F)(F)F)c1)NC1CCN(c2ccnc3ccccc23)CC1,43%,23%,-1,101% (active),inactive,inactive,inactive,inactive
Cn1c(=O)n(C)c2cc(CNCCNc3ccnc4cc(Cl)ccc34)ccc21,96% (active),17%,-1,101% (active),inactive,inactive,inactive,inactive
O=C(NCCCCN1CC=C(c2ccc3c(c2OCC2CC2)CCCC3)CC1)c1ccc(-c2ccc(C(F)(F)F)cc2)cc1,60% (active),25%,-10,93% (active),inactive,inactive,inactive,inactive
Cc1ccc(CN2CCC(Oc3cccc(NC(=O)c4ccc(C(F)(F)F)cc4)c3)CC2)cc1,15%,37%,-1,92% (active),inactive,inactive,inactive,inactive
COc1cc2nc(N3CCC(CNC(=O)/C=C/c4ccccc4F)CC3)nc(N)c2cc1OC,88% (active),-4%,5,100% (active),inactive,inactive,inactive,inactive
Cc1cc(N[C@@H](CC(C)C)C(=O)Nc2ccccc2)nc(NCCc2ccc(F)cc2)n1,94% (active),8%,4,101% (active),inactive,inactive,inactive,inactive
CCCCc1cc(NCc2ccncc2)nc(Nc2ccc(C)cc2)n1,59% (active),7%,-4,101% (active),inactive,inactive,inactive,inactive

Compound,growth inhibition [1],inhibition [2],inhibition [3] [%],growth inhibition [4],outcome [5],outcome [6],outcome [7],outcome [8]
COc1cc(NCCCNCC2c3ccccc3Oc3ccccc32)nc2ccccc12,66% (active),99% (active),-9,99% (active),inactive,inactive,inactive,inactive
NC1CCN(Cc2ccc(-c3ccc(-c4nc5ccc(F)cc5[nH]4)cc3)cc2)C1 (configuration not stated),99% (active),41%,-3,98% (active),inactive,inactive,inactive,inactive
N#Cc1cccc(CN(Cc2ccc(Cl)c(Cl)c2)S(=O)(=O)c2cccc([N+](=O)[O-])c2)c1,73% (active),3%,-8,100% (active),inactive,inactive,inactive,inactive
COc1cccc(NC(=O)Cn2c(C)c(C#N)c3ccccc32)c1,100% (active),16%,4,101% (active),inactive,inactive,inactive,inactive
Cc1cc(NN=Cc2ccccc2[N+](=O)[O-])c2cc(C(F)(F)F)ccc2n1,39%,-5%,1,97% (active),inactive,inactive,inactive,inactive
CC(Cc1ccc(CNC(=O)NCc2ccc(CC(C)NCCc3cccc(Cl)c3)cc2)cc1)NCCc1cccc(Cl)c1 (configuration not stated),44%,100% (active),-4,100% (active),inactive,inactive,inactive,inactive
Cc1nc(-c2ccncc2)sc1C(=O)Nc1ccc(Cl)cc1C(=O)Nc1ccc(Cl)cc1,47%,2%,-3,98% (active),inactive,inactive,inactive,inactive
Cc1cc2c(cc1C(F)(F)F)N(C(=O)Nc1cc(OCCN(C(C)C)C(C)C)cc(C(F)(F)F)c1)CC2,86% (active),42%,-2,100% (active),inactive,inactive,inactive,inactive
CCOc1ccc(Nc2cc(C)nc(Nc3ccc(OCC)cc3)n2)cc1,49%,3%,8,101% (active),inactive,inactive,inactive,inactive
C[C@@H](COc1ccc(-c2ccccc2)cc1)CON1C(N)=NC(N)=NC1(C)C,96% (active),62% (active),3,96% (active),inactive,inactive,inactive,inactive
CC(Oc1ccc(Cl)cc1)C(=O)Nc1cc(C(F)(F)F)ccc1-n1cncn1 (configuration not stated),98% (active),-2%,2,99% (active),inactive,inactive,inactive,inactive
O=C(/C=C/c1ccc(F)cc1)NC1CCC(CCN2CCc3ccc(-n4cccn4)cc3CC2)CC1 (configuration not stated),16%,23%,3,89% (active),inactive,inactive,inactive,inactive
CCCS(=O)(=O)c1nc(S(=O)(=O)c2ccc(Cl)cc2)c(N2CCCCC2)s1,34%,3%,-3,87% (active),inactive,inactive,inactive,inactive
CCN(CC)CCNc1ccnc2[nH]c3ccc(Cl)cc3c12,92% (active),3%,1,100% (active),inactive,inactive,inactive,inactive
Cc1cc(NCC2CCN(CC3CCCCC3)C2)nc(Nc2ccc(Cl)cc2)n1 (configuration not stated),74% (active),2%,-3,101% (active),inactive,inactive,inactive,inactive
COc1cc(C(=O)Nc2cccc(-c3nc4ccccc4[nH]3)c2)cc(OC)c1OC,41%,25%,-3,99% (active),inactive,inactive,inactive,inactive
Cc1cccc2[nH]c(-c3cccc(-c4ccc(NC(=O)Cc5ccon5)cc4)c3)nc12,38%,34%,2,87% (active),inactive,inactive,inactive,inactive
Cc1cccc2[nH]c(-c3cccc(-c4cccc(CNCc5cccc(N)c5)c4)c3)nc12,73% (active),14%,1,101% (active),inactive,inactive,inactive,inactive
Cc1cc(C)c2oc(-c3cccc(NC(=O)c4ccc([N+](=O)[O-])o4)c3C)nc2c1,67% (active),-1%,0,90% (active),inactive,inactive,inactive,inactive
